Source: the supplement of paper PMC10849652
About 8,800 targets were measured; listed, in parts, are those with a hit and a random draw of the rest. About 0.5% of all pairs of compound and target were hits. A number with no mark means an inactive call.

How the values were obtained:
Test in all cases: log2 fold change, soluble protein after heating vs DMSO (PISA); higher = thermal stabilisation; K562 lysate, 10 uM; active = over 0.2 and 3.5 SD of the protein, either way, in both replicates (recomputed)
[1] = compound: CN1CC[C@H](c2c(O)cc(O)c3c(=O)cc(-c4ccccc4Cl)oc23)[C@H](O)C1 [alvocidib]
In short: (§1)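 A 30 min treatment with 10 μM compound was applied to crude K562 extract at 1 mg/mL protein in PBS pH 7.4 with 1 mM MgCl2. Heating for 3 min spanned 48°C-58°C, after which aliquots were pooled, adjusted to 0.5% NP-40 at 4°C and spun at 21,000xg for 90 min. TMTpro 16plex LC-MS/MS of the supernatant, with channel sums equalised, gave values recorded as log-two fold change in thermal stability against solvent controls, from duplicates.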

[2] = compound: CN1CCc2c(c3ccccc3n2Cc2ccc(C(=O)NO)cc2)C1 [Tubastatin A]
In short: as §1

[3] = compound: CNC(=O)C1=CC=CC=C1NC2=NC(=NC=C2Cl)NC3=C(C=C(C=C3)N4CCOCC4)OC
In short: as §1

[4] = compound: CNC(=O)c1ccc(Nc2ncc(C(F)(F)F)c(NCc3nccnc3N(C)S(C)(=O)=O)n2)cc1 [defactinib]
In short: as §1

[5] = compound: CNc1nc(-c2ccc3c(N)n[nH]c3c2)cc(N2C[C@@H](C(=O)NC3CCCCC3)CC[C@H]2C)n1
In short: as §1

[6] = compound: COC(=O)N[C@@H](C)CNc1nccc(-c2cn(C(C)C)nc2-c2cc(Cl)cc(NS(C)(=O)=O)c2F)n1 [encorafenib]
In short: as §1

[7] = compound: COC(=O)[C@H](CCSC)NC(=O)C1=C(C=C(C=C1)NC[C@H](CS)N)C2=CC=CC=C2
In short: as §1

[8] = compound: COc1cc(Nc2ncc3c(n2)-c2ccc(Cl)cc2C(c2c(F)cccc2OC)=NC3)ccc1C(=O)O [alisertib]
In short: as §1

[9] = compound: COc1cc2ncnc(Nc3ccc(F)c(Cl)c3)c2cc1OCCCN1CCOCC1 [gefitinib]
In short: as §1

[10] = compound: C[C@@H](Oc1cc(-c2cnn(C3CCNCC3)c2)cnc1N)c1c(Cl)ccc(F)c1Cl [crizotinib]
In short: as §1

[11] = compound: C[C@H](C1=CC=C(C=C1)C(=O)NC2=C3C=CNC3=NC=C2)N
In short: as §1

[12] = compound: C[C@H](Nc1ncnc2nc[nH]c12)c1cc2cccc(Cl)c2c(=O)n1-c1ccccc1 [duvelisib]
In short: as §1

[13] = compound: Cc1cc(Nc2cc(CN3CCOCC3)c3nc(C)c(Cc4ccc(Cl)cc4F)n3n2)n[nH]1 [gandotinib]
In short: as §1

[14] = compound: Cc1cc(Nc2cc(N3CCN(C)CC3)nc(Sc3ccc(NC(=O)C4CC4)cc3)n2)n[nH]1 [tozasertib]
In short: as §1

[15] = compound: Cc1ccc(-n2nc(C(C)(C)C)cc2NC(=O)Nc2ccc(OCCN3CCOCC3)c3ccccc23)cc1 [doramapimod]
In short: as §1

[16] = compound: Cc1cccc(CC(=O)N2CCc3c2ccc(-c2cn(C)c4ncnc(N)c24)c3F)n1
In short: as §1

[17] = compound: COc1cc2nc(-c3cc(F)ccc3O)nc(N[C@@H]3CNC[C@H]3C(C)(C)O)c2cc1OC
In short: as §1

[18] = compound: CS(=O)(=O)CCNCc1ccc(-c2ccc3ncnc(Nc4ccc(OCc5cccc(F)c5)c(Cl)c4)c3c2)o1 [lapatinib]
In short: as §1

[19] = compound: CS(=O)(=O)N1CCN(Cc2cc3nc(-c4cccc5[nH]ncc45)nc(N4CCOCC4)c3s2)CC1 [pictilisib]
In short: as §1

[20] = compound: Cc1ccc(NC(=O)c2ccc(CN3CC[C@H](N(C)C)C3)c(C(F)(F)F)c2)cc1Nc1nccc(-c2cncnc2)n1 [bafetinib]
In short: as §1

UniProt O75122, sequence (O75122 whole entry, looked up): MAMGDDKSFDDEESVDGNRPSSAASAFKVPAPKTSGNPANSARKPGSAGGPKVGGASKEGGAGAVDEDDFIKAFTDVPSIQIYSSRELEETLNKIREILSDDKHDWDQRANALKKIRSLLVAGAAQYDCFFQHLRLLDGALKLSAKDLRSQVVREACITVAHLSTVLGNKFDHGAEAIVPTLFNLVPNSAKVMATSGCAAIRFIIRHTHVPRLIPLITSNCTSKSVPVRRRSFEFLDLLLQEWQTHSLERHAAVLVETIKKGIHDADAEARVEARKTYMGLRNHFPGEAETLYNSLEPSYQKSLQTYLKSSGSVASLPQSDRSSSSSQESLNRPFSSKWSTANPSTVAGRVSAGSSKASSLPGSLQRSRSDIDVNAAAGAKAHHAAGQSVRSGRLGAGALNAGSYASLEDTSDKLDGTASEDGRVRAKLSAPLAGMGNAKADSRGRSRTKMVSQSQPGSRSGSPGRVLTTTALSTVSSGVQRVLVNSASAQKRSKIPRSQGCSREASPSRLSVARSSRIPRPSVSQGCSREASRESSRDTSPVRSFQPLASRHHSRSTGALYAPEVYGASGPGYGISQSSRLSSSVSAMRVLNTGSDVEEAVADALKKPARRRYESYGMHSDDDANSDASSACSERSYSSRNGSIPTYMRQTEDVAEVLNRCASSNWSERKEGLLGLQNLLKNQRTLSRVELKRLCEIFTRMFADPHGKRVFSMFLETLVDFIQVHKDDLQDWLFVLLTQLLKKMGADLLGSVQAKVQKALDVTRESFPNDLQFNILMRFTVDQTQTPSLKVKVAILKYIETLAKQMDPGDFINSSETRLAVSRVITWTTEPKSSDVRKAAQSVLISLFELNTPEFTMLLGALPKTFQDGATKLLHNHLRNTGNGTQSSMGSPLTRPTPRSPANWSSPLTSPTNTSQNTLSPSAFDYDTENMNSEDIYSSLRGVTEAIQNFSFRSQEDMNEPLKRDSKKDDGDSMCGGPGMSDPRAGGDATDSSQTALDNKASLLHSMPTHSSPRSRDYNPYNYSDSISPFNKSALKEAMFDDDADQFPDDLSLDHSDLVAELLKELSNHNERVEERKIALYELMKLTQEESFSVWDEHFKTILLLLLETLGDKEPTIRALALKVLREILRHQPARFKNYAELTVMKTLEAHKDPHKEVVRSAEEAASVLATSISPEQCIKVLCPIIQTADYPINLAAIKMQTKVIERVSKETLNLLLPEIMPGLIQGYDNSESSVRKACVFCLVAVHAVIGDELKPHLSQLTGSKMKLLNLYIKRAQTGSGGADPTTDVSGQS
UniProt Q99715, sequence (Q99715 whole entry, looked up): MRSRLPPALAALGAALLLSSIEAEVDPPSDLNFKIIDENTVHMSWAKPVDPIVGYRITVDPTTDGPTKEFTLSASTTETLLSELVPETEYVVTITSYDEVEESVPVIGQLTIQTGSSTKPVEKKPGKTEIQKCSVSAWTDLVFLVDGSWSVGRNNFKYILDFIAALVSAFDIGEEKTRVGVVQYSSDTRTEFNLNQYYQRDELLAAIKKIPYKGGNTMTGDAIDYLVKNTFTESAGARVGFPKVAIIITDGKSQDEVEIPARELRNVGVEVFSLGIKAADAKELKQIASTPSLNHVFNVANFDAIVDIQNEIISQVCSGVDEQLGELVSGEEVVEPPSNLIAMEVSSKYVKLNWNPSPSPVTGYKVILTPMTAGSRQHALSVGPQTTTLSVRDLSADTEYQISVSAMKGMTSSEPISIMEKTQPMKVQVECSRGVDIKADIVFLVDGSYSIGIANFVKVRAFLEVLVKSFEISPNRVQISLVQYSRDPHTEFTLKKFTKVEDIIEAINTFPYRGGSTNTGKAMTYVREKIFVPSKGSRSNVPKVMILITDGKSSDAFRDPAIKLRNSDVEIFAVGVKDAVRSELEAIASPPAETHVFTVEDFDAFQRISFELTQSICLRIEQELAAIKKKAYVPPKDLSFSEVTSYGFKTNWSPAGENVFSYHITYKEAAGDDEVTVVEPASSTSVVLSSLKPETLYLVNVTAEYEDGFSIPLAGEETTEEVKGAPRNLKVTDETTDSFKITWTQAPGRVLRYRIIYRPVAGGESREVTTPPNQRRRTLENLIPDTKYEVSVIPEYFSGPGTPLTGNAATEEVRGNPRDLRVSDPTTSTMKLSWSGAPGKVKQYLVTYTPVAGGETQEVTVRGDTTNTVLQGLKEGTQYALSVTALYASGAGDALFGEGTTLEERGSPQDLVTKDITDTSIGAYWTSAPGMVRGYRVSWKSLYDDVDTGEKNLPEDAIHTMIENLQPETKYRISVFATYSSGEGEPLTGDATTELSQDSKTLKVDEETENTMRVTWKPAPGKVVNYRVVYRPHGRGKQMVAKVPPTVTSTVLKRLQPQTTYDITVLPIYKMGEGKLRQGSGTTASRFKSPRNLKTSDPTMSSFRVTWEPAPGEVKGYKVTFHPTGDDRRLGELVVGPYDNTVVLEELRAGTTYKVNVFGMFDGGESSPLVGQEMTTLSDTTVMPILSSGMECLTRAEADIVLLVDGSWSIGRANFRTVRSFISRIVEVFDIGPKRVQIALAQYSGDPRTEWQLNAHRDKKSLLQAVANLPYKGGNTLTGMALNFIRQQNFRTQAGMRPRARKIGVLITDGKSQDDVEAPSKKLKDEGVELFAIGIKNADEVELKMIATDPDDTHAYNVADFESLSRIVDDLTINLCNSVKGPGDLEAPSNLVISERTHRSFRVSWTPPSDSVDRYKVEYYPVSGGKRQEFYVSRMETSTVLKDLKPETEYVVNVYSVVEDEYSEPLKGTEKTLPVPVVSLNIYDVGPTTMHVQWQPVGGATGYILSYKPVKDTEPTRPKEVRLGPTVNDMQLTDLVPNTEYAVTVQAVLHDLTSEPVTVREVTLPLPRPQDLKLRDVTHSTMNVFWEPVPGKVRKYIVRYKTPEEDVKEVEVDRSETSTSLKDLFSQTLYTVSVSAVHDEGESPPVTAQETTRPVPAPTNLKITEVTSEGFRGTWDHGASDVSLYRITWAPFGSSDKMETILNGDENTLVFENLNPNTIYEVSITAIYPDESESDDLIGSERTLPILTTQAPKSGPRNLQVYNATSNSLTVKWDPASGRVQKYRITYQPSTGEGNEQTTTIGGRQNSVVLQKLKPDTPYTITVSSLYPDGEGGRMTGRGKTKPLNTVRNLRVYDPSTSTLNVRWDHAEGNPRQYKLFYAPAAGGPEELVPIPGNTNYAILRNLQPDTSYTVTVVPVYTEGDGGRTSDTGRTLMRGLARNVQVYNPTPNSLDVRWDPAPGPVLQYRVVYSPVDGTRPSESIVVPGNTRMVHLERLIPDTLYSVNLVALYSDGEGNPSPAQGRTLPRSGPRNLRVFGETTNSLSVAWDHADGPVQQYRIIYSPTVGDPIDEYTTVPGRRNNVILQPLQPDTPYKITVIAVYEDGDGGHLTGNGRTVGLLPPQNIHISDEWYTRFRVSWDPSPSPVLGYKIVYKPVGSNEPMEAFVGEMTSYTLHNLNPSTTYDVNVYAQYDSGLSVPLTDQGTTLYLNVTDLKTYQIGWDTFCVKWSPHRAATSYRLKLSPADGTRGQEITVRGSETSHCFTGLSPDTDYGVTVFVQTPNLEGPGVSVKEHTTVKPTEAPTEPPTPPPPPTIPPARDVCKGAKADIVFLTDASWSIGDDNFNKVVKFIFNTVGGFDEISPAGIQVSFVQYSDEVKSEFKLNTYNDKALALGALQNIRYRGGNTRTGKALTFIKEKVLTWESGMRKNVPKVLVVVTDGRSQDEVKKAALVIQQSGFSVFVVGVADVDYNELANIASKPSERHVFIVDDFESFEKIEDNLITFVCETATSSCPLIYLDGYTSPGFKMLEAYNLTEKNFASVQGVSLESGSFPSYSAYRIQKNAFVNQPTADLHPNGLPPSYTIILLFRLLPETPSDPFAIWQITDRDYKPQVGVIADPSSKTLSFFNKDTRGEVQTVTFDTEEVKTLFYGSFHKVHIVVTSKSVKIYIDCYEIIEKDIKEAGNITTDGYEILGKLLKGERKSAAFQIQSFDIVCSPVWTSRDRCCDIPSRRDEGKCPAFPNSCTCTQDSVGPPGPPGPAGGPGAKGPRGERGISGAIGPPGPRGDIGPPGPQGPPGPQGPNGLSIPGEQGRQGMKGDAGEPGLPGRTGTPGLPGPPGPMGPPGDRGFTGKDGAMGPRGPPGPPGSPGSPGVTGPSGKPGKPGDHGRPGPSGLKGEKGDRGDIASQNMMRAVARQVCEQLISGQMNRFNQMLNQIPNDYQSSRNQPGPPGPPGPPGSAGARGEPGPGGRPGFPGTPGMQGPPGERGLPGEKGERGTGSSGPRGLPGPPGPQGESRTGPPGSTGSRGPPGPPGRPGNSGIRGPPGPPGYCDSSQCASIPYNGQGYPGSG
UniProt Q9BSY9, sequence (Q9BSY9 whole entry, looked up): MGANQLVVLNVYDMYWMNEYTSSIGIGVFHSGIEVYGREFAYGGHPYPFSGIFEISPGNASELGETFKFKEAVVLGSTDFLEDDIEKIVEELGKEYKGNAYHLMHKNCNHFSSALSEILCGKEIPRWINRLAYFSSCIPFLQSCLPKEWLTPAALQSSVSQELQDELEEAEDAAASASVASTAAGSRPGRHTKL
UniProt O95715, sequence (O95715 whole entry, looked up): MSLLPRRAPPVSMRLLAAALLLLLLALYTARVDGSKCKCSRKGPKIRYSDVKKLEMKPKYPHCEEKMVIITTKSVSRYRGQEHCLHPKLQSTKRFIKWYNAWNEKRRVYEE
UniProt Q8WXC6, sequence (Q8WXC6 whole entry, looked up): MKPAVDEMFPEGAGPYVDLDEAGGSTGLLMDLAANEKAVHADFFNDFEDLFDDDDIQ
UniProt Q16527, sequence (Q16527 whole entry, looked up): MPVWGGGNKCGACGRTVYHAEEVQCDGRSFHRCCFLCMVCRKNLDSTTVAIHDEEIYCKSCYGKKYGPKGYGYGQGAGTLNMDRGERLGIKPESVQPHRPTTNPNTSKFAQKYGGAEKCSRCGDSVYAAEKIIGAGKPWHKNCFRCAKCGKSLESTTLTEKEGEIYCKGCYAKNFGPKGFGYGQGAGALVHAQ
UniProt O14810, sequence (O14810 whole entry, looked up): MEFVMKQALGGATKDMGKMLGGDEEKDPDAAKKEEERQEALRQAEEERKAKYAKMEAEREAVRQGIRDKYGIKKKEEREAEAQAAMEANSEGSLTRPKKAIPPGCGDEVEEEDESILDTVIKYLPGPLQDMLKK

| Target | log2 fold change [1] | log2 fold change [2] | log2 fold change [3] | log2 fold change [4] | log2 fold change [5] | log2 fold change [6] | log2 fold change [7] | log2 fold change [8] | log2 fold change [9] | log2 fold change [10] | log2 fold change [11] | log2 fold change [12] | log2 fold change [13] | log2 fold change [14] | log2 fold change [15] | log2 fold change [16] | log2 fold change [17] | log2 fold change [18] | log2 fold change [19] | log2 fold change [20] |
| --- | --- | --- | --- | --- | --- | --- | --- | --- | --- | --- | --- | --- | --- | --- | --- | --- | --- | --- | --- | --- |
| CORO7 (UniProt P57737) | 0.001 | 0.011 | -0.092 | 0.191 | -0.05 | -0.081 | 0.061 | 0.259 | -0.062 | -0.004 | -0.139 | -0.084 | 0 | 0.092 | 0.016 | -0.335 |  |  |  |  |
| CNNM2 (UniProt Q9H8M5) | -0.049 | -0.105 | 0.007 | 0.065 | -0.01 | -0.048 | 0.033 |  |  | 0.021 | -0.039 | 0.041 | -0.064 | -0.078 | -0.026 | 0.036 | -0.003 | 0.006 |  |  |
| CSNK1D (UniProt P48730) | 0.244 | -0.085 |  | 0.103 | -0.091 | 0.041 | 0.013 | 0 | -0.023 | 0.052 | -0.153 | 0.007 | 0.059 | 0.008 | -0.011 | -0.177 | -0.131 | -0.098 | 0.066 | -0.01 |
| DDR1 isoform 5 (UniProt Q08345) | -0.034 | 0.052 |  |  | 0.147 | 0.044 | -0.094 | 0 | 0.046 | -0.712 (active) | 0.097 | -0.051 | -0.305 |  |  | 0.007 |  |  | -0.075 | 0.101 |
| CSNK2A1, A0A2R8Y4D6 |  |  |  |  |  |  |  |  |  |  |  |  |  |  |  |  | 0.06 | -0.132 |  |  |
| COPS9 (UniProt Q8WXC6) |  | -0.272 | 0.087 |  |  |  |  |  |  |  |  |  |  |  |  |  | 0.163 | 0.148 |  |  |
| DESI2 (UniProt Q9BSY9) | -0.07 |  |  | 0.016 |  | -0.057 | -0.014 |  |  |  | -0.095 |  | -0.078 | -0.095 |  | 0.316 |  |  |  |  |
| CLASP2 (UniProt O75122) | -0.139 | -0.066 |  | 0.002 |  | 0.058 | -0.071 | 0.182 | -0.047 | 0.127 | -0.086 |  | -0.031 | 0.052 | -0.001 | 0.067 | 0.037 | 0.003 |  | -0.199 |
| CHMP4A (UniProt H0YIN6) | -0.197 | 0.193 |  |  | 0.528 |  |  |  |  | -0.211 | -0.091 | 0 | 0.451 |  | -0.059 | 0.325 | 0.104 | -0.078 | -0.071 | -0.098 |
| CNOT2 (UniProt F8VRS8) |  |  | 0.004 |  |  |  |  |  |  |  |  |  |  |  |  |  |  |  |  |  |
| CINP isoform 3 (UniProt Q9BW66) | -0.056 | -0.107 |  | -0.056 | 0.028 | 0.003 | 0.062 | 0 | -0.24 | -0.028 | -0.325 (active) | 0.062 | 0.018 | 0.056 | 0.036 | 0.208 | 0.064 | -0.059 | 0.011 | -0.059 |
| CRLS1 (UniProt Q9UJA2) | 0.056 | 0.007 | 0.068 |  |  |  |  | 0.076 | 0.079 | -0.086 | 0.084 |  | -0.105 |  | -0.062 | -0.176 | -0.017 | -0.003 | -0.107 | -0.437 |
| DLGAP5 isoform 3 (UniProt Q15398) | 0 |  |  |  | -0.051 |  |  |  |  |  | -0.176 | -0.098 | 0.05 |  |  | -0.505 |  |  | 0.092 | 0.031 |
| CLASP1 isoform 4 (UniProt Q7Z460) |  |  | 0.046 | 0.223 |  |  |  | 0.063 | 0.107 |  |  |  |  |  |  |  |  |  |  |  |
| DNM2 isoform 4 (UniProt P50570) | -0.16 | -0.095 | -0.278 |  | 0.055 | 0.13 | 0.06 | -0.007 | 0.029 | 0.014 | -0.16 | 0.015 | -0.134 | -0.084 | 0.066 | 0.16 | -0.032 | 0.031 |  |  |
| CSNK1A1 isoform 3 (UniProt P48729) |  | -0.138 |  |  | 0.068 |  |  |  |  |  |  | -0.077 |  |  |  |  |  |  |  |  |
| CPLX1 (UniProt O14810) |  | 0.04 |  | 0.144 | -0.127 | -0.017 | -0.415 |  |  |  |  | -0.001 |  | 0.167 |  |  | -0.005 | -0.095 |  |  |
| CSNK1A1 (UniProt P48729) | 0.007 | -0.105 |  | 0.077 | 0.019 | 0.081 | -0.005 |  | -0.005 | -0.049 | 0.084 | -0.034 | -0.077 | -0.068 | 0.027 | -0.01 | 0.049 | -0.099 | 0.084 | 0 |
| CXCL14 (UniProt O95715) |  |  |  | -0.235 |  | -0.034 | 0.066 |  |  |  |  |  |  | -0.021 |  |  |  |  | -0.083 | -0.649 |
| CSNK1G3 isoform 4 (UniProt Q9Y6M4) |  |  |  |  |  |  |  |  |  |  |  |  |  |  |  |  | 0.53 | -0.035 |  |  |
| CIC (UniProt I3L1Q4) |  |  |  |  |  |  |  |  |  |  |  |  |  |  |  |  |  |  | 0.065 | 0.021 |
| DAZAP1 (UniProt K7EQ02) |  |  |  |  |  |  |  | 0.071 | -0.084 |  |  |  |  |  |  |  |  |  |  |  |
| DHRS13 (UniProt Q6UX07) |  | -0.087 | -0.083 |  | 0.004 |  |  | -0.211 | 0.036 | -0.048 |  | 0.185 |  |  | 0.087 |  | -0.138 | 0.048 | -0.052 | -0.113 |
| CSDE1 isoform 3 (UniProt O75534) | 0.029 | -0.014 |  |  |  |  |  | -0.011 | -0.09 | -0.179 | 0.139 |  | -0.043 |  | 0.055 | -0.058 | 0.28 | 0.184 | -0.141 | 0.126 |
| DONSON (UniProt Q9NYP3) | 0.04 | -0.079 | 0.069 |  | 0.005 |  |  | -0.05 | 0.075 | -0.012 | -0.32 | 0.007 | 0.196 |  | 0.07 | -0.157 | 0.028 | -0.012 | -0.019 | -0.033 |
| DALRD3 (UniProt Q5D0E6) | -0.016 |  | -0.026 | 0.033 |  | 0.054 | -0.391 |  |  |  | -0.131 |  | -0.087 | 0.139 |  | 0.096 | -0.004 | 0.021 |  |  |
| CLIP1, A0A3B3ITA2 | -0.036 | 0.152 |  | -0.077 |  |  |  |  |  | -0.033 | -0.222 |  | 0.55 |  | -0.138 | 0.269 |  |  |  |  |
| CSRP2 (UniProt Q16527) | -0.028 |  |  |  |  | -0.046 | -0.056 |  |  | -0.157 | -0.018 |  | -0.068 | 0.118 | 0.051 | 0.052 |  |  | -0.063 | 0.072 |
| CSAD isoform 3 (UniProt Q9Y600) |  | 0.082 | -0.044 |  |  |  |  |  |  | -0.123 |  |  |  |  | 0.035 |  |  |  | -0.123 | 0.046 |
| COL12A1 (UniProt Q99715) |  |  | 0.095 | -0.059 | 0.531 | 0.003 | -0.092 |  |  | -0.031 |  | 0.086 |  | -0.021 | 0.88 |  | 1.32 (active) | -0.117 |  |  |
